Tests used:
Experiment in all cases: DAPPL (digital affinity profiling via proximity ligation, sequencing); 10 mM Tris-HCl pH 7.5, 50 mM NaCl, 1 mM DTT, 4% glycerol, room temperature, 30 min; GST-TFs on glutathione beads, 16-mer random dsDNA library, 0.1% formaldehyde crosslink after washing; high values mean tight binding
FLI1 = biological target: T1, FLI1 (Homo sapiens, UniProt Q01543 1-452); settings: protein: recombinant; tags: N-terminal GST; dsDNA, one strand shown
T1 sequence: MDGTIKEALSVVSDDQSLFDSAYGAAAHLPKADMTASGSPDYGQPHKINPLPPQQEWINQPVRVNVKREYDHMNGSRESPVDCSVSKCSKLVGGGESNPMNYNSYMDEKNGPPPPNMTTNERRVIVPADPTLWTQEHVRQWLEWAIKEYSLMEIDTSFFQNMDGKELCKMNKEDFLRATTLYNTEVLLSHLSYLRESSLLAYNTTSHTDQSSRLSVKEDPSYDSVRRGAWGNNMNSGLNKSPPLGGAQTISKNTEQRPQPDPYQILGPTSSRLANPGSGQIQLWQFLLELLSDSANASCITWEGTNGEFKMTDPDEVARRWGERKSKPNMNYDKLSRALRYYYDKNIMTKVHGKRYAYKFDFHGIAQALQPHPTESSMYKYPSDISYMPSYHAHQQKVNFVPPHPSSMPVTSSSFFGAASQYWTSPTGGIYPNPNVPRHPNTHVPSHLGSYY
How it was run: (§1)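 Yeast served to express human transcription factors as GST fusions, which were then captured on glutathione beads and labelled with DNA barcodes. Pooled with a tag-only sample, they were incubated with 200 nmole of a 16-mer random double-stranded DNA library for 30 min at room temperature in Tris/NaCl/DTT/glycerol buffer, washed, crosslinked with 0.1% formaldehyde, ligated by proximity, amplified by PCR and sequenced. Dividing each hexamer's read frequency for a factor by its frequency for the tag-only sample gives the binding signal.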

ELK1 = biological target: T2, ELK1 (Homo sapiens, UniProt P19419 1-428); settings: protein: recombinant; tags: N-terminal GST; dsDNA, one strand shown
T2 sequence: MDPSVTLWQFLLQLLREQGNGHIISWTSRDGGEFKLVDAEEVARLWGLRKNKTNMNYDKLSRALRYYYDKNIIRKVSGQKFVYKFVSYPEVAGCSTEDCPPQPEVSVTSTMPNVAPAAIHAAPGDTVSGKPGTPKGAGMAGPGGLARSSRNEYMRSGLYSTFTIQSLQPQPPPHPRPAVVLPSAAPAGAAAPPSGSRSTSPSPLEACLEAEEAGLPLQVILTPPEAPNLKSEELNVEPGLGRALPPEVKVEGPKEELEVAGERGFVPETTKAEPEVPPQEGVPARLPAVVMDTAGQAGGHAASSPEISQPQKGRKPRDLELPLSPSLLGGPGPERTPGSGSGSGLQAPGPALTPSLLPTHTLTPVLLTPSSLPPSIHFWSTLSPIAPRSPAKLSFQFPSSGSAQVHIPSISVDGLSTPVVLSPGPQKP
How it was run: as §1

GABPA = biological target: T3, GABPA (Homo sapiens, UniProt Q06546 1-454); settings: protein: recombinant; tags: N-terminal GST; dsDNA, one strand shown
T3 sequence: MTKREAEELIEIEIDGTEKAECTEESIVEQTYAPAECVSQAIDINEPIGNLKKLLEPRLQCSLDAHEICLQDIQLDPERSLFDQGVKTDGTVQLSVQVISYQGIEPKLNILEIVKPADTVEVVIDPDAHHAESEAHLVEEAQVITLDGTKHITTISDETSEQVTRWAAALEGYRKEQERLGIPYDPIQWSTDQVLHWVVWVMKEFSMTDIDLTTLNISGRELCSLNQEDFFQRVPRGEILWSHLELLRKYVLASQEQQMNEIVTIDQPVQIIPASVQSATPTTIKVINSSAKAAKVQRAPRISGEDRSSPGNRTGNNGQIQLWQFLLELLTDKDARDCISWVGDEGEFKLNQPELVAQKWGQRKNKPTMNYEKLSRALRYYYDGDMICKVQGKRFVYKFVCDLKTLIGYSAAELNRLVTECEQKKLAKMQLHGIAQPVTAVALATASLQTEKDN
How it was run: as §1

ERG = biological target: T4, ERG (Homo sapiens, UniProt P11308 1-479); settings: protein: recombinant; tags: N-terminal GST; dsDNA, one strand shown
T4 sequence: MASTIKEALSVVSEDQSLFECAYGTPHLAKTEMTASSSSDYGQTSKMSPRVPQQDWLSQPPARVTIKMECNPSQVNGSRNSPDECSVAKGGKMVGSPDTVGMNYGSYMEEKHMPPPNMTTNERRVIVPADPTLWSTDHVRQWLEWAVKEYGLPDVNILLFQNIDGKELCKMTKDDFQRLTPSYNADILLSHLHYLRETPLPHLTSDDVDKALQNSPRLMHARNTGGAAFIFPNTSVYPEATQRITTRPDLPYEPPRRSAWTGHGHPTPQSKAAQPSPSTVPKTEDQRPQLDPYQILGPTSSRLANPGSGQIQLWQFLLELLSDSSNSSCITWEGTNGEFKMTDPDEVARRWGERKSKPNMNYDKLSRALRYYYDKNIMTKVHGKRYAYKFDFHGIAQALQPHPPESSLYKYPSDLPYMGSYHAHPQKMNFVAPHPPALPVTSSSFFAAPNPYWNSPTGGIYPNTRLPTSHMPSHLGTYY
How it was run: as §1

ELF1 = ELF1 (Homo sapiens, UniProt P32519 1-619); settings: protein: recombinant; tags: N-terminal GST; dsDNA, one strand shown
How it was run: as §1

EHF = biological target: T5, EHF (Homo sapiens, UniProt Q9NZC4 1-300); settings: protein: recombinant; tags: N-terminal GST; dsDNA, one strand shown
T5 sequence: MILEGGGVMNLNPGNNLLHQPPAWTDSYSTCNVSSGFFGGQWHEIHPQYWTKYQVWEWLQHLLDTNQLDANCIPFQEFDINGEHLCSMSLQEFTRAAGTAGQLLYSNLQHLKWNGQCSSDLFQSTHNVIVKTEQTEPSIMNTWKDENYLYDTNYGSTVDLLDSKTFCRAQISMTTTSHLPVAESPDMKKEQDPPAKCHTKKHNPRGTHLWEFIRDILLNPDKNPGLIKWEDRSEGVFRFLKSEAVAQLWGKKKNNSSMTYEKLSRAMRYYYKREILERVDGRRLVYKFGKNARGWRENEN
How it was run: as §1

SPI1 = SPI1 (Homo sapiens, UniProt P17947 1-270); settings: protein: recombinant; tags: N-terminal GST; dsDNA, one strand shown
How it was run: as §1

SPIB = SPIB (Homo sapiens, UniProt Q01892 1-262); settings: protein: recombinant; tags: N-terminal GST; dsDNA, one strand shown
How it was run: as §1

ELK3 = biological target: T6, ELK3 (Homo sapiens, UniProt P41970 1-407); settings: protein: recombinant; tags: N-terminal GST; dsDNA, one strand shown
T6 sequence: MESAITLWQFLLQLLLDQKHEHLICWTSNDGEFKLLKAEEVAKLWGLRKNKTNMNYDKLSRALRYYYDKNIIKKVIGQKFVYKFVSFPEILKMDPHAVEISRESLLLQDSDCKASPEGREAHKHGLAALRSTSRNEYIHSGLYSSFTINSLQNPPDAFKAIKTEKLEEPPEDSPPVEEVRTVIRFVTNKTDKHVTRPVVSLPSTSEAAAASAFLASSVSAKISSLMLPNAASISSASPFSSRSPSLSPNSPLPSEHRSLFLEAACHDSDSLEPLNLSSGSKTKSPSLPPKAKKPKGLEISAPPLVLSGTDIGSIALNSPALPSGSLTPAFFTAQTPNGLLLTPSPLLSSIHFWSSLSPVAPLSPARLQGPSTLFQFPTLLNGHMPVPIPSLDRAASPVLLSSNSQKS
How it was run: as §1

FEV = biological target: T7, FEV (Homo sapiens, UniProt Q99581 1-238); settings: protein: recombinant; tags: N-terminal GST; dsDNA, one strand shown
T7 sequence: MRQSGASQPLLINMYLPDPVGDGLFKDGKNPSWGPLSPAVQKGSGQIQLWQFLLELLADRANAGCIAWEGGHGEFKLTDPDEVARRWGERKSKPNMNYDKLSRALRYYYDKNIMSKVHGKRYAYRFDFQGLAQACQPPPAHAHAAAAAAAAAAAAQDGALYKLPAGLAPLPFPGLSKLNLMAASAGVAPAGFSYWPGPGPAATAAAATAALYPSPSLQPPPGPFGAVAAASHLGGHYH
How it was run: as §1

ETV5 = ETV5 (Homo sapiens, UniProt P41161 1-510); settings: protein: recombinant; tags: N-terminal GST; dsDNA, one strand shown
How it was run: as §1

HSF1 = HSF1 (Homo sapiens, UniProt Q00613 1-529); settings: protein: recombinant; tags: N-terminal GST; chain copies: 3; dsDNA, one strand shown
How it was run: as §1

SPIC = biological target: T8, SPIC (Homo sapiens, UniProt Q8N5J4 1-248); settings: protein: recombinant; tags: N-terminal GST; dsDNA, one strand shown
T8 sequence: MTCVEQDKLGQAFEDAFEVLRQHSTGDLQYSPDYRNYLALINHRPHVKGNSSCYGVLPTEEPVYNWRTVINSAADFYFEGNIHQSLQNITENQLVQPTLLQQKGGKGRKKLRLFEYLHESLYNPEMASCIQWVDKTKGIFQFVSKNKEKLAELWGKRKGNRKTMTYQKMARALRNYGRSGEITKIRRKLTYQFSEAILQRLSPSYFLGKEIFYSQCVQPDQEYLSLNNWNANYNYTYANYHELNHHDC
How it was run: as §1

ELF4 = ELF4 (Homo sapiens, UniProt Q99607 1-663); settings: protein: recombinant; tags: N-terminal GST; dsDNA, one strand shown
How it was run: as §1

ELK4 = biological target: T9, ELK4 (Homo sapiens, UniProt P28324-2 1-405); settings: protein: recombinant; tags: N-terminal GST; dsDNA, one strand shown
T9 sequence: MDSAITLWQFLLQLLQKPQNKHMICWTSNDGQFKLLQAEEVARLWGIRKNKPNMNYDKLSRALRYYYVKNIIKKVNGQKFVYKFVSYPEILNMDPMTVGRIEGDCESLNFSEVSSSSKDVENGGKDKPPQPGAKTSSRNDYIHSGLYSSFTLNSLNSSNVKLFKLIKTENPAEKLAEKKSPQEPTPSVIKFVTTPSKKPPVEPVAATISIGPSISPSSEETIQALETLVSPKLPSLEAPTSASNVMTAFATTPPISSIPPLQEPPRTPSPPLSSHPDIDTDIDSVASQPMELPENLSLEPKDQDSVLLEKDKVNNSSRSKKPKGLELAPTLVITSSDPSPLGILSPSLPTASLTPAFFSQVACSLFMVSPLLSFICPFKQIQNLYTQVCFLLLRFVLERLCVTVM
How it was run: as §1

ETV2 = biological target: T10, ETV2 (Homo sapiens, UniProt O00321 1-342); settings: protein: recombinant; tags: N-terminal GST; dsDNA, one strand shown
T10 sequence: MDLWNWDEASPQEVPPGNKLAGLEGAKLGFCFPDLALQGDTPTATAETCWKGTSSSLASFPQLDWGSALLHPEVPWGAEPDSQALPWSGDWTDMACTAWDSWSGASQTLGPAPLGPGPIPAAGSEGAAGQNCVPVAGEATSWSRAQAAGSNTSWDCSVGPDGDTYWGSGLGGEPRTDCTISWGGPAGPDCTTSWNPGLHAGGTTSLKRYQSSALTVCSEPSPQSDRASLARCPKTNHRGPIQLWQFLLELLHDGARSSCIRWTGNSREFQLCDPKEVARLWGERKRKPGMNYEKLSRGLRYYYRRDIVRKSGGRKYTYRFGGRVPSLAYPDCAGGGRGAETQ
How it was run: as §1

ELF3 = biological target: T11, ELF3 (Homo sapiens, UniProt P78545 1-371); settings: protein: recombinant; tags: N-terminal GST; dsDNA, one strand shown
T11 sequence: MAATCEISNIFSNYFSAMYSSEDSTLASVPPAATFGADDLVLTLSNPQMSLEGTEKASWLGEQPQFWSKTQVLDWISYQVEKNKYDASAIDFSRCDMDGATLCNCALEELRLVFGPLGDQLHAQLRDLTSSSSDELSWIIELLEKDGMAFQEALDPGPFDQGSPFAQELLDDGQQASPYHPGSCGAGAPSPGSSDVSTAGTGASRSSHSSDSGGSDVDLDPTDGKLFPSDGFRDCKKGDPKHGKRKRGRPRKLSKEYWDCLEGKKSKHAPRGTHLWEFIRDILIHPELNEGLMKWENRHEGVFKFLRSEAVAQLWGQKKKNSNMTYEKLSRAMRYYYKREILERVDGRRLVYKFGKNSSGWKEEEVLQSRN
How it was run: as §1

CRX = CRX (Homo sapiens, UniProt O43186 1-299); settings: protein: recombinant; tags: N-terminal GST; dsDNA, one strand shown
How it was run: as §1

ETV1 = ETV1 (Homo sapiens, UniProt P50549 1-477); settings: protein: recombinant; tags: N-terminal GST; dsDNA, one strand shown
How it was run: as §1

ELF1, sequence (P32519 whole entry): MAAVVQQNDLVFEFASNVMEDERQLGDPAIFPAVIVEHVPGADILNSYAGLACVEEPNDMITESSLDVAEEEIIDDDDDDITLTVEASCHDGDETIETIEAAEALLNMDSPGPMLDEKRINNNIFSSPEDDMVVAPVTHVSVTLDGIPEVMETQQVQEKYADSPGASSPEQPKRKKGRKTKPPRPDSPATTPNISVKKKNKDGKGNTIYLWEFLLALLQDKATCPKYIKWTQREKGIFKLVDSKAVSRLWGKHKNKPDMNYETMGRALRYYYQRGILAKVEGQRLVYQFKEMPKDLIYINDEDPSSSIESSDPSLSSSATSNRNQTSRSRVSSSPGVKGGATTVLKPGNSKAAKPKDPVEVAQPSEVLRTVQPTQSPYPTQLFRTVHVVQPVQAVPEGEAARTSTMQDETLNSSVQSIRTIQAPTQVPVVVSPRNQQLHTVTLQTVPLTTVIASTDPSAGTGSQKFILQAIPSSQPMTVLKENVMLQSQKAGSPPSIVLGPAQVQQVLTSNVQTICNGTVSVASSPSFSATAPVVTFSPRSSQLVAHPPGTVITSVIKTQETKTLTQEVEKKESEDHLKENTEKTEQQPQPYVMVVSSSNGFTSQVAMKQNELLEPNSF
SPIB, sequence (Q01892 whole entry): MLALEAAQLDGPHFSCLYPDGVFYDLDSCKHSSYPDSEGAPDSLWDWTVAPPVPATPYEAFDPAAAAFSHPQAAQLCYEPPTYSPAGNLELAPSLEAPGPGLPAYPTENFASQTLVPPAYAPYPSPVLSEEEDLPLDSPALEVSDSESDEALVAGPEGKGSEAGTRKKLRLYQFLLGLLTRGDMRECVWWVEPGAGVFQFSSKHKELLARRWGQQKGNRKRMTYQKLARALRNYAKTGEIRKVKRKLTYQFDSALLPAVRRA
ELF4, sequence (Q99607 whole entry): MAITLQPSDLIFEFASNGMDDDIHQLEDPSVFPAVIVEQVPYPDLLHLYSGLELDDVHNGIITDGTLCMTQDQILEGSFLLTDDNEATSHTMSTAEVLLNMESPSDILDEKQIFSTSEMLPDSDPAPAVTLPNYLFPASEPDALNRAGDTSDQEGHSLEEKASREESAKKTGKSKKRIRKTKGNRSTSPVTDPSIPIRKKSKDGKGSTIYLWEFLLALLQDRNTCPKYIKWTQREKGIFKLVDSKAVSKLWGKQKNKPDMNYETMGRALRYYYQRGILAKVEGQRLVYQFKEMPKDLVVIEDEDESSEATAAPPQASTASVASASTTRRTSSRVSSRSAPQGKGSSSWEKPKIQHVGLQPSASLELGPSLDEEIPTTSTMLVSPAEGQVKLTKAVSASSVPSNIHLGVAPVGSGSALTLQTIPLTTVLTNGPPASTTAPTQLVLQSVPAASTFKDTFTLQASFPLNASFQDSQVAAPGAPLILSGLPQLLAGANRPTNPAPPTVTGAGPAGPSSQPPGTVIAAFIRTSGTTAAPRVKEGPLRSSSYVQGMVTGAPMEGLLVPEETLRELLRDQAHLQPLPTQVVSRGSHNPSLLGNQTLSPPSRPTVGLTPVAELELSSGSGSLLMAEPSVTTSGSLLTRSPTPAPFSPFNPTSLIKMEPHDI
HSF1, sequence (Q00613 whole entry): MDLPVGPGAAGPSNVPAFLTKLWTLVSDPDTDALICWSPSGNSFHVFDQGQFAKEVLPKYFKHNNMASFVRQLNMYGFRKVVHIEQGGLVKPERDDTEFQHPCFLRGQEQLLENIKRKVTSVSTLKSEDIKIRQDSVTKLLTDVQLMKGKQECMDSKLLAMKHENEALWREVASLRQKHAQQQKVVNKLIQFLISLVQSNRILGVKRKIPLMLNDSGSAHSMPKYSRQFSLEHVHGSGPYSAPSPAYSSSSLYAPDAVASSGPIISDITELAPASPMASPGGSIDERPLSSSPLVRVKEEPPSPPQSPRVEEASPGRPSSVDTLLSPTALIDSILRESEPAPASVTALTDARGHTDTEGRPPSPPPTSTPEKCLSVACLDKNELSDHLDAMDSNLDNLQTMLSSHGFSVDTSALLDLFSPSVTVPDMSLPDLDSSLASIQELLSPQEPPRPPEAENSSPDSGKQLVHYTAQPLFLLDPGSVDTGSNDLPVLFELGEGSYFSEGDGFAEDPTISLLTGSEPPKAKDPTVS
ETV5, sequence (P41161 whole entry): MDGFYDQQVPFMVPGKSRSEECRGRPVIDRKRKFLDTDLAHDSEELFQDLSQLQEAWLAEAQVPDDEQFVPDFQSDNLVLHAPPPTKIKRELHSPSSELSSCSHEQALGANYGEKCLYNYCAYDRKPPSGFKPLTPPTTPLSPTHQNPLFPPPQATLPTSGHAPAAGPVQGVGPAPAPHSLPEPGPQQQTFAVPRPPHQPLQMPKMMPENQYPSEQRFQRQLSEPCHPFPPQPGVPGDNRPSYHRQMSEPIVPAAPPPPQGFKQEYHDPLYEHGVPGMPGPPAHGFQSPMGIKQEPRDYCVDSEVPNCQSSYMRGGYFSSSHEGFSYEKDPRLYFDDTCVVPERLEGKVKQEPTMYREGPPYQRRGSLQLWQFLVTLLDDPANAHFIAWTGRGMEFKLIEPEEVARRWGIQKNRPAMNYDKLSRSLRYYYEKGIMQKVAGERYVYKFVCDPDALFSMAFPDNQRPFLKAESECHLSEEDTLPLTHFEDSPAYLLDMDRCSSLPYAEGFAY
CRX, sequence (O43186 whole entry): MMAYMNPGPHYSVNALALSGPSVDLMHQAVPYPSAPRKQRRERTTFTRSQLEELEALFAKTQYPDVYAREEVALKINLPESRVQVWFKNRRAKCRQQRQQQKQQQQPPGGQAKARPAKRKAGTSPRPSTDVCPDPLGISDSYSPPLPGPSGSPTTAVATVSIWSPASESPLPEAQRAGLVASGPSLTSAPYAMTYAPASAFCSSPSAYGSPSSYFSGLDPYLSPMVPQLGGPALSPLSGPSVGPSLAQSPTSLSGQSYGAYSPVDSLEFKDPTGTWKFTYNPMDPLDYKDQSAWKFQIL
ETV1, sequence (P50549 whole entry): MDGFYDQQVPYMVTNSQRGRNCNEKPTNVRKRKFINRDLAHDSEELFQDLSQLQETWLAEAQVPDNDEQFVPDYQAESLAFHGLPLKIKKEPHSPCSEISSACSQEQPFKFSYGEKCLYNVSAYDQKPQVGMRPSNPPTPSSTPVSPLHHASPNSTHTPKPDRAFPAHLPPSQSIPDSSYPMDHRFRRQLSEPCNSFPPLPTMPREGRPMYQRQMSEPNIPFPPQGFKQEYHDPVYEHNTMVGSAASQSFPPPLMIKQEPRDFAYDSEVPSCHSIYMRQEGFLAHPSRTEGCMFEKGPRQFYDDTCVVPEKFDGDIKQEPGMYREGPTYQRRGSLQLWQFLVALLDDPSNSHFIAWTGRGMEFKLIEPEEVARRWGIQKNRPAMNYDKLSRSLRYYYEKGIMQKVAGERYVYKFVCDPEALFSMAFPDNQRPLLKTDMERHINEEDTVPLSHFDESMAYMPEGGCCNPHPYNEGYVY

## TAAATG
FLI1
  binding signal: 1.22 fold enrichment (6-mer frequency, TF over GST control)
ELK1
  binding signal: 1.21 fold enrichment (6-mer frequency, TF over GST control)
GABPA
  binding signal: 1.34 fold enrichment (6-mer frequency, TF over GST control)
ERG
  binding signal: 1.27 fold enrichment (6-mer frequency, TF over GST control)
ELF1
  binding signal: 1.34 fold enrichment (6-mer frequency, TF over GST control)
EHF
  binding signal: 1.27 fold enrichment (6-mer frequency, TF over GST control)
SPI1
  binding signal: 1.36 fold enrichment (6-mer frequency, TF over GST control)
SPIB
  binding signal: 1.35 fold enrichment (6-mer frequency, TF over GST control)
ELK3
  binding signal: 1.29 fold enrichment (6-mer frequency, TF over GST control)
FEV
  binding signal: 1.18 fold enrichment (6-mer frequency, TF over GST control)
ETV5
  binding signal: 1.38 fold enrichment (6-mer frequency, TF over GST control)
HSF1
  binding signal: 1.37 fold enrichment (6-mer frequency, TF over GST control)
SPIC
  binding signal: 1.46 fold enrichment (6-mer frequency, TF over GST control)
ELF4
  binding signal: 1.25 fold enrichment (6-mer frequency, TF over GST control)
ELK4
  binding signal: 1.39 fold enrichment (6-mer frequency, TF over GST control)
ETV2
  binding signal: 1.31 fold enrichment (6-mer frequency, TF over GST control)
ELF3
  binding signal: 1.34 fold enrichment (6-mer frequency, TF over GST control)
CRX
  binding signal: 1.69 fold enrichment (6-mer frequency, TF over GST control)
ETV1
  binding signal: 1.37 fold enrichment (6-mer frequency, TF over GST control)

Reference: paper PMC7862700, “An all-to-all approach to the identification of sequence-specific readers for epigenetic DNA modifications on cytosine”
